# In PubChem BioAssay AID485273 (Sanford-Burnham Center for Chemical Genomics, 2010):
# The campaign covered roughly 330,000 compounds. About 1,500 (0.45%) were called active. The entries come from a sample that favours actives as a whole. Unmarked numbers belong to inactive results. Cut-off read from the data, not from the text of the source: active = inhibition above about 45% (passing the limit was not always enough); inconclusive = no clear call, values can overlap the other calls.
# Target: Ubiquitin-conjugating enzyme E2 N (Homo sapiens) (UniProt P61088)
# Assay: UBC13 polyubiquitin chain formation inhibitors, primary screen, biochemical, TR-FRET, uHTS (AID 485273)
# Details: at 20 µM, active compounds read high
# Sequence of Ubiquitin-conjugating enzyme E2 N (Homo sapiens) (P61088 whole entry, looked up): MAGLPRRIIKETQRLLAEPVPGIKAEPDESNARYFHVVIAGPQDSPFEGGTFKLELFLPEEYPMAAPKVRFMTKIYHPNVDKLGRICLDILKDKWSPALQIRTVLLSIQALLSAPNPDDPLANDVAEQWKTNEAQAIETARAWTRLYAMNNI
row,Structure (SMILES),inhibition
1,COc1ccccc1C(=O)OCC(=O)NCCNC(=O)COC(=O)c1ccccc1OC,5.1%
2,C#CCOCCOCCOCCNc1nc(N2CCN(C(=O)[C@H](CCC(=O)O)n3cc(C(N)CO)nn3)CC2)nc(N2CCN(C(=O)[C@H](Cc3ccc(O)cc3)n3cc(C(N)[C@H](C)CC)nn3)CC2)n1 (stereo partly drawn),-1.7%
3,COC(=O)[C@@H](Cc1ccccc1)NC(=O)NCCc1ccccc1,6.5%
4,Cc1cc(C)c(NC(=O)C[N+](C)(C)CC(O)COc2cccc3ccccc23)c(C)c1 (stereo not drawn),45.4% (active)
5,CCCc1cc(=S)n2c([nH]c3ccccc32)c1C#N,-11.8%
6,S=C(c1ccc(-c2ccccc2)o1)N1CCCCC1,-13.9%
7,CCc1ccc(NC(=O)C(C)OC(=O)/C=C/c2cccc([N+](=O)[O-])c2)cc1 (stereo not drawn),-15.4%
8,S=c1nc2ccccc2c2nc(-c3cccnc3)[nH]n12,58.9% (active)
9,CCOc1cc(S(=O)(=O)NC2CC(C)(C)NC(C)(C)C2)ccc1F,7.3%
10,O=C(Cc1ccc(-n2c(=O)[nH]c3ccccc3c2=O)cc1)N1CCN(c2cccc(Cl)c2)CC1,-5.1%
11,CN1CCN(C(=O)CCc2nc(-c3ccc(Cl)cc3)no2)CC1,-0.3%
12,COc1ccc(S(=O)(=O)N2CCC(C(=O)OCC(=O)c3ccccc3)CC2)cc1[N+](=O)[O-],-5.5%
13,C[C@@H](CN1CCC[C@H]1CN1C(N)=NC[C@@H]1Cc1ccccc1)N1C[C@@H](Cc2ccccc2)N(CCCC2CCCC2)C1=N,62.2% (active)
14,COc1ccccc1C(=O)N(C1=NC(C)CS1)c1ccc(Cl)cc1 (stereo not drawn),1.5%
15,CC(NCc1nc2ccccc2n1C)C12CC3CC(CC(C3)C1)C2 (stereo not drawn),22.8%
16,CCOC(=O)CNC(=O)CN1C(=O)CCSc2ccccc21,8.8%
17,COc1ccc(/C=N\NC(=O)c2sc(N)nc2C)cc1OC,102% (active)
18,O=c1c2c(ncn1Cc1ccccc1)nc1n2CCC1,1.8%
19,Cn1c(C(=O)NCCCN2CCN(c3cccc(Cl)c3)CC2)cc2c(=O)n(C)c3ccccc3c21,49.9% (active)
20,COc1ccccc1-c1sc2ccccc2c1-c1ccc(Br)nc1,21.7%
21,COC(=O)C(C)Oc1ccc2c(-c3cccc([N+](=O)[O-])c3)cc(=O)oc2c1 (stereo not drawn),-16.8%
22,CCOC(=O)[C@H]1[C@H]2COc3cc(OC)ccc3[C@@H]2N2C(=O)N(c3ccc(Br)cc3)C(=O)[C@@]12C,-15%
23,CN(C)C(=O)c1ccc2c(c1)C1C3CCC(C3)C1C(c1ccccc1)N2 (stereo not drawn),-13.6%
24,S=C(Cc1ccc(Cl)cc1)N1CCOCC1,4.3%
25,Cc1ccc(S(=O)(=O)N(C)c2ccc(OCC(=O)OCC(=O)N(CC#N)c3ccccc3)cc2)cc1,-0.2%

row,Structure (SMILES),inhibition
1,c1ccc(CCC2=NCCn3cccc32)cc1,-3.6%
2,COc1ccc(-n2nc(C(=O)Nc3cc(OC)c(OC)c(OC)c3)c3ccccc3c2=O)c(OC)c1,21.2%
3,CCOC(=O)c1ccc(COC(=O)CCc2nc(-c3ccccc3)c(-c3ccccc3)o2)cc1,-0.9%
4,COCCn1c(SCC(=O)Nc2ccccc2F)nc2c(c1=O)SCC2,-6.9%
5,O=C(COC(=O)/C=C/c1nc2ccccc2s1)Nc1ccccc1Oc1ccccc1,-4.1%
6,CCOc1ccc(/C=N/NC(N)=S)cc1,-0.6%
7,CC(=O)N1C(=O)/C(=C2\SC(=S)N(NC(=O)c3ccc(O)cc3)C2=O)c2ccccc21,-62.3%
8,Cc1cccc(-n2cnc(C(=O)NNC(=S)Nc3ccccc3)c2)n1,84.4% (active)
9,O=C(COc1ccc(Br)cc1F)NCC1(N2CCCCC2)CCCCC1,-5.1%
10,COc1cccc(/C=C2\Sc3ccc(C(=O)NCC4CCCO4)cc3N(C)C2=O)c1 (stereo not drawn),-7.4%
11,c1ccc(-n2nnnc2-c2cccnc2)cc1,16.1%
12,CC(C)NC(=O)C(=O)NCCCOC(C)C,-2.8%
13,CCN1CCCC1CNC(=O)c1cc2c(=O)n(C)c3ccccc3c2n1C (stereo not drawn),30.3%
14,CN(C)c1nc(N)nc(Cn2nnc(-c3ccc(C(F)(F)F)cc3)n2)n1,4%
15,N#Cc1c(-c2ccc(Cl)cc2)c2c([nH]c1=S)CCCC2,47.4% (active)
16,Cc1cc(C)nc(N2C(=O)CC(Cc3ccccc3)C2=O)n1 (stereo not drawn),-12.4%
17,COC(=O)Nc1ccc(S(=O)(=O)N(C)CC(F)(F)C(F)F)cc1,4.1%
18,CCOC(=O)c1nnn(-c2nonc2OC)c1-c1ccccc1,1%
19,CCCn1c(SCC(=O)Nc2cccc(C(=O)OCC)c2)nnc1-c1ccoc1C,11.9%
20,Cc1nn(CCCC(=O)NCc2ccccc2Cl)c(=O)c2nccn12,-2.4%
21,COC(=O)c1cc(-c2cccs2)nc2ccccc12,45.2% (active)
22,Cn1cc(S(=O)(=O)Nc2ccc(Cl)cc2Cl)c(=O)n(C)c1=O,-9.5%
23,N#CCCn1ncc2ccccc21,0.9%
24,CC1CCCN(C(C(=O)Nc2ccc(C(C)C)cc2)c2ccc3c(c2)OCO3)C1 (stereo not drawn),9%
25,CCCCNC(=S)N/N=C1\CCCCc2ccccc21,0.6%

row,Structure (SMILES),inhibition
1,CCC1CCC/C1=N\NC(=O)c1ccc(Cl)cc1 (stereo not drawn),6.6%
2,CCOC(=O)c1ccc(Nc2cc3ccccc3c(=O)[nH]2)cc1,-38.5%
3,CCCCNC(=O)c1ccc(-n2c(=S)[nH]c3ccccc3c2=O)cc1,43.8%
4,C#CCNC(=O)C1=C[C@@H](c2ccccc2)[C@H](CCCO)[C@@H](OCC)O1,0.9%
5,Cc1ccc(Oc2cc(NC(=O)CCCn3nc(C)c([N+](=O)[O-])c3C)cc([N+](=O)[O-])c2)cc1,-3.8%
6,Cc1ccc(NC(=O)Cc2nnc(SCC(=O)Nc3nncs3)n2C)cc1,-2.3%
7,CCn1ncc(CNC(=O)C2(C)CC2(Br)Br)c1C (stereo not drawn),-4.3%
8,CCN(CC)CCNC(=O)CCCCCn1c(=O)[nH]c2cc(C(=O)OC)ccc2c1=O,9.7%
9,Cc1c(CN2CCC(CO)(CCOc3ccccc3)CC2)[nH]c2ccc(Cl)cc12,72.1% (active)
10,CC1(C)CC(=O)C(C2=NC(C)(C)Cc3ccccc32)=C(O)C1,-11%
11,COc1ccccc1NC(=O)CCN1CCN(c2ccc(Cl)cc2)CC1,-6%
12,CCSCc1nc(N)nc(NCCc2ccccc2)n1,8.1%
13,CC(C)(C)c1cc2cccnc2n1Cc1cccc(F)c1,11.4%
14,CCOC(=O)C1=C(c2ccccc2)O/C(=C(/C(=O)OC)C(F)(F)F)S1,46.8% (active)
15,CC1CN(C(=O)CCC(=O)NC2CCN(Cc3ccccc3)CC2)c2ccccc2O1 (stereo not drawn),4.7%
16,O=C(COC(=O)c1ccccn1)NNC(=O)c1ccc(Br)cc1,3.1%
17,CCN1C(=S)N[C@@H](CCc2ccccc2)[C@H](C(=O)OC)[C@H]1C,4.5%
18,Cc1ccccc1CN1C(=O)c2ccccc2Sc2ccc(C(=O)NCCCN3CCOCC3)cc21,15.4%
19,O=C(CCCCCn1c(=O)[nH]c2ccccc2c1=O)NCCc1c[nH]c2ccccc12,58.3% (active)
20,COc1ccc(S(=O)(=O)N2CCN(CC(=O)NCC3(N4CCOCC4)CCCCC3)CC2)cc1,-8.4%
21,CCOC(=O)c1[nH]cnc1C(=O)Nc1ccccc1C,-4.7%
22,Cc1nc(N2CCOCC2)c2c(C)c(C(=O)Nc3ccc(C(F)(F)F)cc3)sc2n1,5.6%
23,COc1ccc(C(C(=O)NC2CCCCC2)N(C(=O)c2snc(C(N)=O)c2N)c2ccccc2OC)cc1 (stereo not drawn),8.5%
24,CCOC(=O)[C@@H]1[C@H]2COc3cc(OC)ccc3[C@H]2N2C(=O)N(c3ccc(F)cc3)C(=O)[C@]12C,53.6% (active)
25,O=[N+]([O-])c1cccc(S(=O)(=O)NCc2ccccn2)c1,-12.9%

row,Structure (SMILES),inhibition
1,c1ccc(C2CNCc3c2ccc2ccccc32)cc1 (stereo not drawn),21.7%
2,c1ccc(-c2ccccc2OCCN2CCCCC2)cc1,5.8%
3,COc1ccc(C(=O)C2CCCN(S(=O)(=O)c3cccc(C)c3)C2)c(C)c1 (stereo not drawn),-4.5%
4,O=C(CCCCCN1C(=O)c2cccc3cccc(c23)C1=O)NCc1ccco1,57.4% (active)
5,O=C(NCc1ccco1)c1ccc(NS(=O)(=O)c2cccc([N+](=O)[O-])c2)cc1,-4.6%
6,CCCCN(CCCC)CCC(O)c1cc2c(Cl)cc(Cl)cc2c2cc(C(F)(F)F)ccc12 (stereo not drawn),51.7% (active)
7,CC1(C)NC(=O)N(CC(=O)Nc2cc(C(F)(F)F)cc(C(F)(F)F)c2)C1=O,0.4%
8,CCc1ccc(NC(=O)N[C@H](C(=O)O)C(C)CC)cc1 (stereo partly drawn),10%
9,O=C(O)CCn1c(SCc2cc(=O)n3ccccc3n2)nc2ccsc2c1=O,-6.3%
10,CCCN(C(=O)CSc1nnc(N)s1)c1c(N)n(Cc2ccccc2)c(=O)[nH]c1=O,0.1%
11,OCC1(CCOc2ccccc2)CCN(Cc2cn[nH]c2-c2ccccc2)CC1,2.5%
12,COc1ccc(OC)c(-c2csc(NC(=O)C3=NNC(=O)CC3)n2)c1,-3.9%
13,COc1cccc(NC(=O)CN(C)C(=O)c2cc(C3CC3)nn2-c2ccccc2)c1,-2.2%
14,N#CCc1ccc(NC(=O)c2ccccc2C(=O)Nc2ccc(CC#N)cc2)cc1,2.2%
15,Cc1nonc1C1CCCN1Cc1nc(-c2ccc(F)cc2F)oc1C (stereo not drawn),0.7%
16,O=C1OC(OC(=O)c2ccccc2Br)C(N2CCOCC2)=C1Cl (stereo not drawn),15.6%
17,Cc1cc(C)n(CC(O)COc2ccc(C(C)(C)C)cc2)n1 (stereo not drawn),-14.2%
18,C=CCN(CC=C)CCOc1ccccc1[N+](=O)[O-],3.5%
19,C=C1c2c(Cl)ccc(O)c2C(O)=C2C(=O)[C@]3(O)C(O)=C(C(N)=O)C(=O)[C@@H](N(C)C)[C@@H]3[C@@H](O)C12 (stereo partly drawn),57.1% (active)
20,CCOc1ccc2nc(N(CCCN(C)C)C(=O)c3ccc(C(=O)c4ccccc4)cc3)sc2c1,87.8% (active)
21,CN(C(=O)CN(CCO)CC(=O)N(C)C(C)(C)Cc1ccccc1)C(C)(C)Cc1ccccc1,57.3% (active)
22,O=C(Nc1ccccc1N1CCOCC1)c1ccc(OCc2cscn2)cc1,0.6%
23,CCN(CC(=O)NCc1cccs1)C(=O)c1cccc(S(=O)(=O)Nc2ccccc2OC)c1,49.7% (active)
